Source: PubChem BioAssay
A selection: hits, their analogues and other compounds. The true share with any hit is near 10%.
Six1-Eya2 blk – blocks human Six1 binding to Eya2 | AID 651725 | activity change, % (concentration not given with the values) | AlphaScreen GST-Six1/His-Eya2 binding, biochemical; stronger effect = lower value | hit rate 0.56% among 360,000 | Q15475+O00167; in the data active = activity change below about -65%; inconclusive = mostly about -30% to -63%; also: % is scaled to controls: 0 for no effect and ±100 for the full control effect
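Compounds are tested against tagged Six1 and Eya2 proteins bridged by glutathione donor and nickel acceptor beads; after a one-hour incubation at 37 °C without light, AlphaScreen emission is recorded.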
G9a inh – blocks human histone lysine methyltransferase G9a | AID 504332 | G9a H3K9 monomethylation, AlphaScreen, 2 h | Potency, µM (doses to about 102 µM), for the others: top-dose activity, negative = inhibition, most hits filed as inhibitors | hit rate 8.8% among 350,000 | Q96KQ7; also: potency is read from the fitted curve at half-maximal effect; % is scaled to controls: 0 for no effect and ±100 for the full control effect; nearly all actives have a fitted effect of over 75% in size
Target sequence (Q96KQ7 913-1193 limits assumed): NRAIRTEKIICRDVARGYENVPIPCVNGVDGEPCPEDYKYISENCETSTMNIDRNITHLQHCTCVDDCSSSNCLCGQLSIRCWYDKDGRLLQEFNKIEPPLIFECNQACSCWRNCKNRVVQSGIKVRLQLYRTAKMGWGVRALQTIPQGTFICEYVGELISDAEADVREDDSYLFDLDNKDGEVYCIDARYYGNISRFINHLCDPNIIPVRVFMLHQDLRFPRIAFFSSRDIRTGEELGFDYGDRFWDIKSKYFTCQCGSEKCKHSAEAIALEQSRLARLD
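AlphaScreen detection with an anti-monomethyl H3K9 antibody quantified product after a 2 h room-temperature reaction containing 500 nM biotinylated H3K9 peptide, 20 µM SAM and 20 nM enzyme, which had been preincubated 15 min with compound.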
JMJD2A Tudor inh – JMJD2A Tudor domain (human) inhibition | AlphaScreen JMJD2A-Tudor / H3K4me3 peptide binding | hit rate 4.4% among 390,000 | Potency, µM (titrated, usually from 114 µM), for inactives: at the top dose activity change, negative = inhibition, hits mostly inhibitors | O75164; also: potency is read from the fitted curve at half-maximal effect; % is scaled to controls: 0 for no effect and ±100 for the full control effect; nearly all actives have a fitted effect of over 50% in size
CtBP-E1A blk – inhibitors of CtBP/E1A interaction; AlphaScreen GST-E1A/His-CtBP binding, 1536-well; stronger effect = lower value; activity change, % (no concentration beside the values); hit rate 0.49% among 340,000; in the data active = activity change below about -65%; inconclusive = mostly about -30% to -63%; also: % is scaled to controls: 0 for no effect and ±100 for the full control effect
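GST-E1A and His-tagged CtBP (125 nM each as 5X stock) were preincubated with pin-transferred compound for 2 h at 37 °C in the dark, then glutathione donor and nickel acceptor beads were added for 1 h before AlphaScreen reading.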
HP1b binding inh – blocks HP1-beta chromodomain binding to methylated histone tails. P83916. AlphaScreen HP1-beta / biotin-H3K9me3 peptide binding. Potency, µM (top dose mostly 114 µM), without a hit: at the highest dose activity change, negative = inhibition, hits mostly inhibitors. hit rate 0.56% among 390,000. AID 540317; also: potency is read from the fitted curve at half-maximal effect; nearly all actives have a fitted effect of over 70% in size
Target sequence (P83916 whole entry, looked up): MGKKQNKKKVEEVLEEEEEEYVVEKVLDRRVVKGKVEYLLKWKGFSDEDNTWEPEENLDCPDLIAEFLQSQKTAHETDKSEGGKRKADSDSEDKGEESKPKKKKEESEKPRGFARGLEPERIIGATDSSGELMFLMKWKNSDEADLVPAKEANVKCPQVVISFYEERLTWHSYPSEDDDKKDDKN
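AlphaScreen: HP1-beta (50 nM) preformed 30 min with biotin-H3(1-18)K9me3 peptide (50 nM) in PBS pH 7.4, 0.01% Tween-20. Compound added for 30 min at RT, then streptavidin donor/nickel chelate acceptor beads (10 ug/mL) for 30 min.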
BAZ2B inh – blocks human BAZ2B; Q9UIF8; hit rate 4.4% among 360,000; AlphaScreen BAZ2B-H3K14Ac peptide displacement; AID 504333; Potency, µM (titrated, usually from 114 µM), for the others: top-dose activity change, negative = inhibition, usual class: inhibitors; also: potency is read from the fitted curve at half-maximal effect; % is scaled to controls: 0 for no effect and ±100 for the full control effect; nearly all actives have a fitted effect of over 60% in size
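In this displacement format the biotinylated H3(5-23) peptide acetylated at Lys14 serves as ligand at 50 nM, with BAZ2B at 50 nM in PBS pH 7.4 containing 0.01% Tween-20. Donor and acceptor beads are 10 ug/mL final.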
An asterisk follows results filed as active; [ ] = another dose, or the depositor's remark. Unless noted, calls follow the shape of the dose curve; as a rule, active = well fitted inhibition curve with a large enough effect; inconclusive = small, poorly fitted or top-dose-only effect; inactive = no such curve, though single readings can be large or run the other way.

For Cc1nc(C)c(C(=O)N/N=C/c2cc(Br)ccc2O)s1 the results were Six1-Eya2 blk inconclusive, G9a inh 55%[59 µM], JMJD2A Tudor inh inconclusive, CtBP-E1A blk -84*, HP1b binding inh 43% and BAZ2B inh inconclusive.
For Cc1c(C(=O)O)c(O)cc2c1C(=O)c1c(O)c([C@H]3O[C@H](CO)[C@@H](O)[C@H](O)[C@H]3O)c(O)c(O)c1C2=O the results were G9a inh 7.1µM*.
COc1cc(C(=O)OCc2cc(=O)n3nc(C4CCCCC4)sc3n2)cc(OC)c1OC was read as G9a inh 8%[59 µM], JMJD2A Tudor inh -13%, HP1b binding inh -11% and BAZ2B inh -8%.
`O=C(CNCCc1ccc(Cl)cc1)Nc1ccc(C(=O)N2CCCCC2)cc1` gave Six1-Eya2 blk 4, G9a inh 7.9µM*, JMJD2A Tudor inh 3.2µM*, CtBP-E1A blk -1, HP1b binding inh inconclusive and BAZ2B inh 20µM*.
`Cc1ccc(S(=O)(=O)Nc2cc3c(C(=O)O)c(C)oc3c3ccccc23)c(C)c1` gave Six1-Eya2 blk 9, G9a inh 50µM*, JMJD2A Tudor inh inconclusive, CtBP-E1A blk 11, HP1b binding inh inconclusive and BAZ2B inh 50µM*.
COc1ccc(C(N)CCc2ccc(C)o2)cc1 (stereo not given) was read as Six1-Eya2 blk -16, G9a inh 79µM*, JMJD2A Tudor inh inconclusive, CtBP-E1A blk 2, HP1b binding inh -12% and BAZ2B inh inconclusive.
Screening CC(C)(C)S(=O)(=O)/C(C#N)=N/Nc1ccc(C#N)cc1 returned Six1-Eya2 blk 0, G9a inh -34%, JMJD2A Tudor inh -23%, CtBP-E1A blk 0, HP1b binding inh 22% and BAZ2B inh 71µM*.
Screening Cc1cccc(NC(=O)Cn2c(=O)c3cccn3c3ccccc32)c1C returned G9a inh -3%[59 µM], JMJD2A Tudor inh -13%, HP1b binding inh 48% and BAZ2B inh -6%.
COCCNC(=O)CSc1nc(-c2cc(OC)c(OC)c(OC)c2)[nH]c1-c1ccc(Cl)cc1 was read as G9a inh -25%[59 µM], JMJD2A Tudor inh inconclusive, HP1b binding inh -24% and BAZ2B inh inconclusive.
For CCc1nnc2c(N3CCN(c4cccc(C)c4)C(C)C3)nc3ccccc3n12 (stereo not given) the results were G9a inh inconclusive, JMJD2A Tudor inh inconclusive, HP1b binding inh 15% and BAZ2B inh inconclusive.
Screening CCOC(=O)c1c(NC(=O)COc2cccc(C)c2C)sc2c1CCCCC2 returned G9a inh 11µM*, JMJD2A Tudor inh -11%, HP1b binding inh -11% and BAZ2B inh 2%.
`Cc1ccc(NC(=S)/C(=C(\[O-])c2ccc(Cl)s2)[n+]2cccc(CO)c2)cc1C` gave Six1-Eya2 blk -11, G9a inh 45µM*, JMJD2A Tudor inh 50µM*, CtBP-E1A blk -11, HP1b binding inh inconclusive and BAZ2B inh 12%.
Screening CC(=O)Nc1ccc(-n2nnnc2SCC(=O)NC2CCCC2)cc1 returned Six1-Eya2 blk 6, G9a inh -6%, JMJD2A Tudor inh -9%, CtBP-E1A blk 0, HP1b binding inh 2% and BAZ2B inh -2%.
CCN(CC)CCNC(=O)c1ccc(-c2nc(CS(=O)(=O)c3ccc(C)cc3)c(C)o2)cc1 was read as G9a inh inconclusive, JMJD2A Tudor inh -13%, HP1b binding inh 4% and BAZ2B inh -19%.
Screening CN(CC(=O)Nc1ccc(N2CCOCC2)cc1)CC(=O)Nc1ccc(N2CCOCC2)cc1 returned Six1-Eya2 blk 17, G9a inh inconclusive, JMJD2A Tudor inh -29%, HP1b binding inh 27% and BAZ2B inh -12%.
`O=C(Nc1ccc(C(=O)O)cc1)Nc1ccc([N+](=O)[O-])cc1` gave Six1-Eya2 blk -6, G9a inh 11%, JMJD2A Tudor inh -4%, CtBP-E1A blk 0, HP1b binding inh 36% and BAZ2B inh 5%.
Cn1cc(C(=O)NCCc2ccccc2)c(=O)c2cc(S(=O)(=O)N3CCCCCC3)ccc21 was read as G9a inh -23%[59 µM], JMJD2A Tudor inh -19% and HP1b binding inh 26%.
`Cc1cccc(C)c1OCC(=O)N/N=C/C=C/c1ccco1` gave Six1-Eya2 blk -3, G9a inh 32µM*, JMJD2A Tudor inh -29%, CtBP-E1A blk 0, HP1b binding inh 38% and BAZ2B inh -18%.
For C/C=C/c1ccc(OCC(O)CN2CCCCC2CC)c(OC)c1 (stereo not given) the results were Six1-Eya2 blk -3, G9a inh 22µM*, JMJD2A Tudor inh 3.5µM*, CtBP-E1A blk 0, HP1b binding inh inconclusive and BAZ2B inh 56µM*.
`COc1ccc(OC)c(NC(=O)c2ccc3c(c2)c(C)c(C)n3Cc2ccc(F)cc2)c1` gave G9a inh inconclusive, JMJD2A Tudor inh inconclusive, HP1b binding inh 15% and BAZ2B inh 25µM*.
For CC1=C(C(=O)Nc2cc(C(=O)N3CCN(c4cccc(C)c4)C(C)C3)ccc2C)SCCO1 (stereo not given) the results were Six1-Eya2 blk -18, G9a inh 35µM*, JMJD2A Tudor inh inconclusive, CtBP-E1A blk -21, HP1b binding inh -7% and BAZ2B inh inconclusive.
`O=C(O)CCCC(=O)Nc1ccc(OCc2nc3ccccc3s2)cc1` gave Six1-Eya2 blk -1, G9a inh 3.2µM*, JMJD2A Tudor inh inconclusive, CtBP-E1A blk -13, HP1b binding inh inconclusive and BAZ2B inh inconclusive.
Screening CCOC(=O)c1c(C)[nH]c(C2=NNC(=Nc3ccccc3)SC2)c1C returned Six1-Eya2 blk inconclusive, G9a inh 45µM*, JMJD2A Tudor inh inconclusive, HP1b binding inh inconclusive and BAZ2B inh -37%.
Cc1ccc(NC(=O)COc2ccc(-c3nn(C)c(=O)c4ccccc34)cc2)c(C)c1 was read as G9a inh 7%[59 µM], JMJD2A Tudor inh -2%, HP1b binding inh 32% and BAZ2B inh -2%.
Screening Cc1cccc2cc(CN(Cc3cccnc3)C(=S)NCCCN(C)C)c(=O)[nH]c12 returned Six1-Eya2 blk -3, G9a inh inconclusive, JMJD2A Tudor inh 13µM*, CtBP-E1A blk -2, HP1b binding inh -2% and BAZ2B inh inconclusive.
`O=C(COc1ccccc1)Nc1nc(-c2cccnc2)cs1` gave Six1-Eya2 blk -4, G9a inh inconclusive, JMJD2A Tudor inh -5%, CtBP-E1A blk -2, HP1b binding inh 25% and BAZ2B inh 9%.
Cc1ccc(CNC(=O)C2CCN(S(=O)(=O)c3cccs3)CC2)o1 was read as Six1-Eya2 blk 1, G9a inh 8.9µM*, JMJD2A Tudor inh -26%, CtBP-E1A blk 0, HP1b binding inh -24% and BAZ2B inh 2%.
`O=C1OC(c2ccccc2)=C/C1=C/N1CCOCC1` gave Six1-Eya2 blk -1, G9a inh 8.9µM*, JMJD2A Tudor inh -31%, CtBP-E1A blk -3, HP1b binding inh -7% and BAZ2B inh -31%.
